{"source": "PubChem BioAssay (NCATS)", "note": "“And” between values parts separate entries of the source, which are not always exact repeats. Identical values can stand only once. Records with an inconclusive call do not appear. The source made the active and inactive calls. Calls come from the whole dose curve; as a rule, active = well fitted curve in the direction sought with a large enough effect; inconclusive = small, poorly fitted or top-dose-only effect, or another doubt; inactive = no such curve, though single readings can be large; an effect the other way counts as inactive or inconclusive."}
{"target": "T1, Hexokinase-4 (Homo sapiens) + Glucokinase regulatory protein (Homo sapiens) (UniProt P35557+Q14397)", "T1 sequence (P35557 whole entry, looked up)": "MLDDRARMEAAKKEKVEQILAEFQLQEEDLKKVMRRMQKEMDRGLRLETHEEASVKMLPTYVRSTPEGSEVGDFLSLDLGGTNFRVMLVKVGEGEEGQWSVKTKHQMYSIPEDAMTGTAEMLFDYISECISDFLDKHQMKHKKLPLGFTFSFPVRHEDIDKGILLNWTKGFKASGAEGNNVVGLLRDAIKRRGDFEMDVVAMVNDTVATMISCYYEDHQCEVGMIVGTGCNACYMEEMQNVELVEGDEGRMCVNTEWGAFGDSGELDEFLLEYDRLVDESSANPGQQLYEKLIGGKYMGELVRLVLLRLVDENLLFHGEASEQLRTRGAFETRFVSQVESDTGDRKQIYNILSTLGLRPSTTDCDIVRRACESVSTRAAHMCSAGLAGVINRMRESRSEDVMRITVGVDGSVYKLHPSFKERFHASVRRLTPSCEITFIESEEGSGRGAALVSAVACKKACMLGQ", "T1 sequence (Q14397 whole entry, looked up)": "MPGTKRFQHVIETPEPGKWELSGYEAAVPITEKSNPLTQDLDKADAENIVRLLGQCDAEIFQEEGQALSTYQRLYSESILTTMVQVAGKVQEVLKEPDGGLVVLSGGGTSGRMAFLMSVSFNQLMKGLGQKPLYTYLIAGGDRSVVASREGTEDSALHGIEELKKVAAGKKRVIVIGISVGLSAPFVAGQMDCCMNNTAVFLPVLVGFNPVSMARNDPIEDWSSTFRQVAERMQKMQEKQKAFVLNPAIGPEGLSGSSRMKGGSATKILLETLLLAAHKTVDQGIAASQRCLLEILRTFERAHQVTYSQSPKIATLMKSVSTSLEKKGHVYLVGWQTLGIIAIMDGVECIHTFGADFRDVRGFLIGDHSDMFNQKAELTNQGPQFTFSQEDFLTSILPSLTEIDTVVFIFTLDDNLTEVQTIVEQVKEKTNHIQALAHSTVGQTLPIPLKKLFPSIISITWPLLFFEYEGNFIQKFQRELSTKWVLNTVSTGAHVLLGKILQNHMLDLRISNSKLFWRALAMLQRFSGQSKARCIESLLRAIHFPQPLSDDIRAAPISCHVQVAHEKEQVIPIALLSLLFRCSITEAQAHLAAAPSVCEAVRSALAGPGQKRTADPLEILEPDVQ", "test": "qHTS assay for inhibitors of recombinant human GCK-GKRP interaction: Diaphorase-coupled assay (AID 743205)", "conditions": "G6PDH/diaphorase resorufin fluorescence; series mostly up to 57.5 µM; activity change, positive = activation: at the top concentration", "how_it_was_run": "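GST-GCK (10 nM) with FLAG-GKRP (10 nM), 5 mM glucose and 0.4 mM ATP in pH 7.6 Hepes; compounds preincubated 20 min with substrate. G6PDH/diaphorase coupling converts resazurin to resorufin, read kinetically (ex 525/em 590 nm) for 30 min.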"}
{"compound": "CC(C)(C)NC[C@H](O)COc1nsnc1N1CCOCC1", "activity change, positive = activation": "-4.67% (inactive)"}
{"compound": "CCOC(=O)[C@H](CCc1ccccc1)N[C@@H](C)C(=O)N1[C@H](C(=O)O)C[C@H]2CCCC[C@@H]21", "activity change, positive = activation": "-2.99% (inactive)"}
{"compound": "NC(N)=NCc1cccc(I)c1", "activity change, positive = activation": "0.34% (inactive)"}
{"target": "T1, Hexokinase-4 (Homo sapiens) + Glucokinase regulatory protein (Homo sapiens)", "test": "qHTS assay for inhibitors of recombinant human GCK-GKRP interaction: ADP-Glo assay (AID 743206);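 note: plate controls were DMSO plus enzyme for no effect and no enzyme for full effect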", "conditions": "ADP-Glo luminescence, 60 min, 0% = vehicle-only wells with enzyme present; series mostly up to 76.9 µM; activity, positive = activation: at the top concentration", "how_it_was_run": "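GST-GCK and FLAG-GKRP (15 nM each in the dispensed mix, with 2 uM S6P) react with 0.4 mM ATP and 5 mM glucose (final) in Hepes pH 7.6 for 60 min at room temperature. ADP is measured by ADP-Glo luminescence.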"}
{"compound": "CC(C)(C)NC[C@H](O)COc1nsnc1N1CCOCC1", "activity, positive = activation": "-2.64% (inactive)"}
{"compound": "CCOC(=O)[C@H](CCc1ccccc1)N[C@@H](C)C(=O)N1[C@H](C(=O)O)C[C@H]2CCCC[C@@H]21", "activity, positive = activation": "2.9% (inactive)"}
{"compound": "NC(N)=NCc1cccc(I)c1", "activity, positive = activation": "1.93% (inactive)"}
{"target": "T1, Hexokinase-4 (Homo sapiens) + Glucokinase regulatory protein (Homo sapiens)", "test": "qHTS assay for inhibitors of recombinant human GCK-GKRP interaction: HTRF assay (AID 743207);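 note: 0% = DMSO with GCK present and -100% = DMSO wells lacking GCK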", "conditions": "recombinant GCK-GKRP HTRF binding, 60 min, with sorbitol-6-phosphate; series mostly up to 57.5 µM; activity change, negative = inhibition: at the top concentration", "how_it_was_run": "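GST-GCK and FLAG-GKRP (5 nM each) were combined with 2 uM S6P in pH 7.1 Hepes/MgCl2/KCl/DTT buffer, then compound and anti-FLAG XL665/anti-GST K antibodies were added. After 60 min at room temperature, HTRF 665/615 nm emission was read.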"}
{"compound": "CC(C)(C)NC[C@H](O)COc1nsnc1N1CCOCC1", "activity change, negative = inhibition": "-0.899% (inactive)"}
{"compound": "CCOC(=O)[C@H](CCc1ccccc1)N[C@@H](C)C(=O)N1[C@H](C(=O)O)C[C@H]2CCCC[C@@H]21", "activity change, negative = inhibition": "3.84% (inactive)"}
{"compound": "NC(N)=NCc1cccc(I)c1", "activity change, negative = inhibition": "-2.86% (inactive)"}
{"tested_on": "not listed separately", "test": "qHTS Assay for Identifying Gametocytocidal Compounds (AID 743244);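 note: % is set by controls: 0 for no effect and ±100 for the full control effect; actives lower the fluorescent signal which means gametocytes are killed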", "conditions": "P. falciparum 3D7 stage III-V gametocytes, alamarBlue, 72 h; max response: hits give low values", "how_it_was_run": "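Stage III-V P. falciparum 3D7 gametocytes, 20,000 per well, were exposed to compounds for 72 h at 37C, 5% CO2. AlamarBlue was then added for 24 h and viability was read as fluorescence at Ex 525/Em 598 nm.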"}
{"compound": "CCCCCCCCCCCCCCCC(=O)O", "max response": "2.07% (inactive)"}
{"compound": "C#C[C@]1(O)CC[C@H]2[C@@H]3CCC4=Cc5oncc5C[C@]4(C)[C@H]3CC[C@@]21C", "max response": "-4.72% (inactive)"}
{"compound": "CC1(C)OC[C@@H]2O[C@@]3(C(=O)O)OC(C)(C)O[C@H]3[C@@H]2O1", "max response": "-4.16% (inactive)"}
{"compound": "Oc1c(Cl)cc(Cl)c(Cl)c1Cc1c(O)c(Cl)cc(Cl)c1Cl", "max response": "14.7% (inactive)"}
{"compound": "CC(C)(C)NC[C@H](O)COc1nsnc1N1CCOCC1", "max response": "-3.64% (inactive)"}
{"compound": "CCCCCCCCOc1ccc(C(=O)c2ccccc2)c(O)c1", "max response": "-5.25% (inactive)"}
{"compound": "NC(=O)c1ccccc1O", "max response": "-5.71% (inactive)"}
{"compound": "CCOC(=O)[C@H](CCc1ccccc1)N[C@@H](C)C(=O)N1[C@H](C(=O)O)C[C@H]2CCCC[C@@H]21", "max response": "-0.763% (inactive) and -2.8% (inactive) and 30% (inactive)"}
{"compound": "COc1ccc(C(Cl)=C(c2ccc(OC)cc2)c2ccc(OC)cc2)cc1", "max response": "5.06% (inactive)"}
{"compound": "CCCCC(CC)COC(=O)c1ccc(N(C)C)cc1", "note": "(centres undefined)", "max response": "3.36% (inactive)"}
{"compound": "CCOc1ccccc1C(N)=O", "max response": "14% (inactive)"}
{"compound": "CCCCOC(=O)CC(CC(=O)OCCCC)(OC(C)=O)C(=O)OCCCC", "max response": "2.63% (inactive)"}
{"compound": "OC[C@H]1O[C@@H]2O[C@H]3[C@H](O)[C@@H](O)[C@@H](O[C@H]4[C@H](O)[C@@H](O)[C@@H](O[C@H]5[C@H](O)[C@@H](O)[C@@H](O[C@H]6[C@H](O)[C@@H](O)[C@@H](O[C@H]7[C@H](O)[C@@H](O)[C@@H](O[C@H]8[C@H](O)[C@@H](O)[C@@H](O[C@H]1[C@H](O)[C@H]2O)O[C@@H]8CO)O[C@@H]7CO)O[C@@H]6CO)O[C@@H]5CO)O[C@@H]4CO)O[C@@H]3CO", "max response": "2.64% (inactive)"}
{"tested_on": "not listed separately", "test": "qHTS assay for cell viability of HEK293 cells (AID 743288); note: % is set by controls: 0 for no effect and ±100 for the full control effect; nearly all actives have a fitted effect of over 50% in size", "conditions": "ATP luminescence (CellTiter-Glo), 18 h, hits give low values", "how_it_was_run": "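Parental HEK293 cells were seeded at 2,000 cells/well, rested at least 5 h at 37 C, then exposed to compounds in DMSO for 18 h at 37 C. Viability was read as ATP-dependent luciferase luminescence after 30 min at room temperature.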"}
{"compound": "CCCCCCCCCCCCCCCC(=O)O", "max response": "-2.84% (inactive)"}
{"compound": "C#C[C@]1(O)CC[C@H]2[C@@H]3CCC4=Cc5oncc5C[C@]4(C)[C@H]3CC[C@@]21C", "max response": "-10.7% (inactive)"}
{"compound": "C=C[C@H]1CN2CC[C@H]1C[C@@H]2[C@@H](O)c1ccnc2ccc(OC)cc12", "max response": "-3.56% (inactive)"}
{"compound": "CC1(C)OC[C@@H]2O[C@@]3(C(=O)O)OC(C)(C)O[C@H]3[C@@H]2O1", "max response": "-6.28% (inactive)"}
{"compound": "CCCCCCCCOc1ccc(C(=O)c2ccccc2)c(O)c1", "max response": "-9.08% (inactive)"}
{"compound": "NC(=O)c1ccccc1O", "max response": "-5% (inactive)"}
{"compound": "COc1ccc(C(=O)c2ccccc2)c(O)c1", "max response": "-9.22% (inactive) and -8.85% (inactive)"}
{"compound": "COc1ccc(C(Cl)=C(c2ccc(OC)cc2)c2ccc(OC)cc2)cc1", "max response": "-29.7% (inactive)"}
{"compound": "CCCCC(CC)COC(=O)c1ccc(N(C)C)cc1", "note": "(centres undefined)", "max response": "4.36% (inactive) and -3.29% (inactive)"}
{"compound": "CCOc1ccccc1C(N)=O", "max response": "9.95% (inactive)"}
{"compound": "CCCCOC(=O)CC(CC(=O)OCCCC)(OC(C)=O)C(=O)OCCCC", "max response": "-16.9% (inactive)"}
{"compound": "NCCNc1cccc2ccccc12", "max response": "-10.4% (inactive) and -20.5% (inactive)"}
{"compound": "OC[C@H]1O[C@@H]2O[C@H]3[C@H](O)[C@@H](O)[C@@H](O[C@H]4[C@H](O)[C@@H](O)[C@@H](O[C@H]5[C@H](O)[C@@H](O)[C@@H](O[C@H]6[C@H](O)[C@@H](O)[C@@H](O[C@H]7[C@H](O)[C@@H](O)[C@@H](O[C@H]8[C@H](O)[C@@H](O)[C@@H](O[C@H]1[C@H](O)[C@H]2O)O[C@@H]8CO)O[C@@H]7CO)O[C@@H]6CO)O[C@@H]5CO)O[C@@H]4CO)O[C@@H]3CO", "max response": "-3.67% (inactive)"}
{"tested_on": "not listed separately", "test": "qHTS assay for cell viability of the p53RE-bla HCT-116 cell line (AID 743292); note: % is set by controls: 0 for no effect and ±100 for the full control effect; nearly all actives have a fitted effect of over 55% in size", "conditions": "p53RE-bla HCT-116 viability, ATP luminescence, 16 h; series mostly up to 95 µM; activity change, negative = cytotoxicity: at the top concentration", "how_it_was_run": "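After plating at 4,000 cells per well and a 5 h rest at 37 C, HCT-116 cells carrying p53RE-bla received test chemicals in DMSO. Sixteen hours later at 37 C, CellTiter-Glo was added and luminescence recorded following 30 min at room temperature.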"}
{"compound": "CCCCCCCCCCCCCCCC(=O)O", "activity change, negative = cytotoxicity": "2.89% (inactive)"}
{"compound": "C#C[C@]1(O)CC[C@H]2[C@@H]3CCC4=Cc5oncc5C[C@]4(C)[C@H]3CC[C@@]21C", "activity change, negative = cytotoxicity": "-5.7% (inactive)"}
{"compound": "C=C[C@H]1CN2CC[C@H]1C[C@@H]2[C@@H](O)c1ccnc2ccc(OC)cc12", "activity change, negative = cytotoxicity": "-9.01% (inactive)"}
{"compound": "CC1(C)OC[C@@H]2O[C@@]3(C(=O)O)OC(C)(C)O[C@H]3[C@@H]2O1", "activity change, negative = cytotoxicity": "-9.45% (inactive)"}
{"compound": "Oc1c(Cl)cc(Cl)c(Cl)c1Cc1c(O)c(Cl)cc(Cl)c1Cl", "outcome": "inactive"}
{"compound": "CCCCCCCCOc1ccc(C(=O)c2ccccc2)c(O)c1", "activity change, negative = cytotoxicity": "1.81% (inactive)"}
{"compound": "NC(=O)c1ccccc1O", "activity change, negative = cytotoxicity": "-13% (inactive)"}
{"compound": "COc1ccc(C(=O)c2ccccc2)c(O)c1", "outcome": "inactive"}
{"compound": "COc1ccc(C(Cl)=C(c2ccc(OC)cc2)c2ccc(OC)cc2)cc1", "activity change, negative = cytotoxicity": "-23.2% (inactive)"}
{"compound": "CCCCC(CC)COC(=O)c1ccc(N(C)C)cc1", "note": "(centres undefined)", "outcome": "inactive"}
{"compound": "CCOc1ccccc1C(N)=O", "activity change, negative = cytotoxicity": "-8.17% (inactive)"}
{"compound": "CCCCOC(=O)CC(CC(=O)OCCCC)(OC(C)=O)C(=O)OCCCC", "activity change, negative = cytotoxicity": "0.505% (inactive)"}
{"compound": "NCCNc1cccc2ccccc12", "outcome": "inactive"}
{"compound": "OC[C@H]1O[C@@H]2O[C@H]3[C@H](O)[C@@H](O)[C@@H](O[C@H]4[C@H](O)[C@@H](O)[C@@H](O[C@H]5[C@H](O)[C@@H](O)[C@@H](O[C@H]6[C@H](O)[C@@H](O)[C@@H](O[C@H]7[C@H](O)[C@@H](O)[C@@H](O[C@H]8[C@H](O)[C@@H](O)[C@@H](O[C@H]1[C@H](O)[C@H]2O)O[C@@H]8CO)O[C@@H]7CO)O[C@@H]6CO)O[C@@H]5CO)O[C@@H]4CO)O[C@@H]3CO", "activity change, negative = cytotoxicity": "-1.13% (inactive)"}
